Compound activity (PubChem BioAssay)
hcGAS lum: human cGAS inhibition | 290,000 tested, 0.081% active | recombinant h-cGAS, ATP depletion, Kinase-Glo luminescence | Q8N884 | inhibition, % at 12.5 µM;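 note: 0% = vehicle reaction and 100% = reaction without DNA for no activity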
mcGAS inh: mouse cGAS inhibition by luminescence. recombinant cGAS, Kinase-Glo ATP depletion luminescence. 160,000 tested, 0.15% active. inhibition, % at 12.5 µM. Q8C6L5. AID 1259399;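 note: 0% = negative control wells and 100% = reference inhibitor with no enzyme activity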
Target sequence (Q8C6L5 whole entry, looked up): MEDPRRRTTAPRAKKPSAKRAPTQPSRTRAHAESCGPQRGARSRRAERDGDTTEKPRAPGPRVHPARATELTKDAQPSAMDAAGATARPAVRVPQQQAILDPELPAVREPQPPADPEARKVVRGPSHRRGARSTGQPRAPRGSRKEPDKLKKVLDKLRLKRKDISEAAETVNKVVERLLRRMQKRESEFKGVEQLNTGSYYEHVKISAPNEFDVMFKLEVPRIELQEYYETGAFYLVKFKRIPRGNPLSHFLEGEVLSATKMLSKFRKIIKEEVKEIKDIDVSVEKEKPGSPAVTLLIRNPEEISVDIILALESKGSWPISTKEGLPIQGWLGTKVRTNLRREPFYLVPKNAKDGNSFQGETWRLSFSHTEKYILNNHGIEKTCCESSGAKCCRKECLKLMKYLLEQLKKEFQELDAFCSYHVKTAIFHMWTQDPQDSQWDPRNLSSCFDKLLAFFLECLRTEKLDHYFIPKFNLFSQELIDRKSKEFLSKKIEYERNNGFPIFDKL
NPYLR7 agonist: activates Aedes aegypti NPYLR7 receptor; HEK293T NPYLR7/Galpha15, GCaMP6s calcium fluorescence; activation, % at 10 µM; 270,000 tested, 0.15% active; AID 1259423; in the data active = activation above about 40%;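 note: 0% = vehicle and 100% = reference agonist at the receptor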
Starred values were filed as active, the others as inactive; . = not tested or not shown; + = active, no number. A selection: hits, their analogues and other compounds. The true share with any hit is near 0.28%. Cut-off read from the data, not from the text of the source, unless noted: active = inhibition above about 40%; inactive = the rest.

SMILES	hcGAS lum	mcGAS inh	NPYLR7 agonist
COCCN(Cc1ccc(OC)cc1)CC(O)COC(C)C (stereo unspecified)	-3	-5	45
O=C(O)CN1C(=O)/C(=C\c2ccc(O)cc2)SC1=S	-5	.	59*
COc1cc(C=CC(=O)c2ccc(C#N)cc2)ccc1O	2	3	3
COCCN(Cc1ccc(C)cc1)CC(O)COCC(C)C (stereo unspecified)	1	90*	18
C=CCn1c(SCC(=O)NC(=O)NCC)nc2sc3c(c2c1=O)CCC3	-14	.	29
CC(=O)c1c(C)[nH]c(C(=O)Cn2cc(C(F)(F)F)cc(Cl)c2=O)c1C	74*	-2	-2
O=C1/C(=C/c2cc3ccccc3o2)Oc2c1ccc(O)c2CN1CCN(CCO)CC1	5	5	108*
O=C(NCc1cccnc1Oc1ccc(F)c(F)c1)c1ccc2nc[nH]c2c1	-3	.	2
COc1ccc(C(=O)COc2ccc(-c3noc(C(C)C)n3)cc2)cc1	+	.	7
CCN1CCc2c(sc(NC(=O)CN3C(=O)CCC3=O)c2-c2nc3ccccc3s2)C1	45*	44*	24
Cc1ccc(-c2csc3nc(C4CC4)[nH]c(=O)c23)c(C)c1	-4	.	-19
Cc1ccc(S(=O)(=O)Nc2nc(-c3ccc(F)c(F)c3)cs2)cc1	7	.	-3
CN(CC1CCCN(CCc2ccc(Cl)cc2)C1)C(=O)c1ccsc1 (stereo unspecified)	-11	.	4
O=C1NC(=S)N/C1=C\c1cc(Br)c(O)c(Br)c1	15	9	27
O=C(O)C1=CC(=C(c2ccc(O)c(C(=O)O)c2)c2ccc(O)c(C(=O)O)c2)C=CC1=O	80*	106*	-3
CCN(C(=O)c1sc(NC(=O)CCl)c(C#N)c1C)C1CCCCC1	-3	1	-7
C=CCOCC(O)CN(Cc1ccc2c(c1)OCO2)Cc1cc(C)ccc1C (stereo unspecified)	2	-2	12
Cc1sc2ncnc(N/N=C\c3ccccc3O)c2c1C	-8	.	6
CC1C(=O)c2cccc3c(=O)n(-c4ccccc4)c(O)c(c23)C1=O (stereo unspecified)	4	.	83*
CC(=O)N1CCc2c(sc(NC(=O)c3ccccc3)c2-c2nc3ccccc3s2)C1	-2	.	3
O=C(O)c1ccccc1OP(=O)(O)O	5	61*	-10
COCCN(Cc1c(-c2ccccc2)noc1N(C)C1CCCCC1)C(=O)c1ccccc1OC	2	-4	-4
CCC(=O)Nc1sc2c(c1-c1nc3ccccc3s1)CCN(CC)C2	73*	100*	28
O=C1c2ccc([N+](=O)[O-])cc2C(=O)N1CNc1cccc2ccccc12	-7	-5	-3
CC(C)OC(=O)C(C(=O)C(F)(F)F)c1cc(NS(=O)(=O)c2ccccc2)ccc1O (stereo unspecified)	-7	.	5
SMILES	hcGAS lum	mcGAS inh	NPYLR7 agonist
N#Cc1c(N)nc2c(c1N)C(Sc1ccccc1)c1ccc(O)cc1O2 (stereo unspecified)	-6	.	413*
COc1ccc(-c2noc(CN3C(=O)CC4(CCCCC4)C3=O)n2)c(OC)c1	-13	.	6
O=c1c(C=NC2CC2)c(-c2ccccc2)[nH]n1-c1nc2ccccc2s1	60*	3	3
CC(=O)C1=C(C)Nc2ncnn2C1c1ccco1 (stereo unspecified)	-3	.	6
FC(F)(F)c1nc2ccccc2[nH]1	-4	-2	-1
O=C(CSc1nc(=O)n(CCCO)c2c1CCC2)Nc1cccc(F)c1	-6	-5	-10
CC(=O)NCC1=CCCN(Cc2noc(C(C)(C)C)n2)C1	-3	-11	2
Nc1c2ccccc2nc2ccccc12 (tested in a mixture with another compound)	55*	.	-26
CC(=O)Nc1sc2c(c1-c1nc3ccccc3s1)CCN(C(C)C)C2	78*	104*	22
O=C(C1=C(O)c2ccccc2S(=O)(=O)N1)c1ccc(Cl)s1	41*	.	5
Cc1cc(O)c(CN2CCOCC2)c2c1C(=O)/C(=C/c1cc3ccccc3o1)O2	-1	-3	28
CCCSc1ncccc1C(=O)NCC(c1ccccc1)c1ccccc1	-9	-2	-4
Cc1cc(O)c(CN2CCN(CCO)CC2)c2c1C(=O)/C(=C/c1cccc(Br)c1)O2	-7	6	25
O=C(CCC1CCCC1)Nc1nc(-c2ccccc2Cl)cs1	3	.	-3
C=CCOc1ccc(C=C2COc3ccccc3C2=O)cc1OC	-3	46*	3
O=C1CSC(=S)N1N=Cc1cc(Br)c(O)c(Br)c1	43*	60*	67*
O=C(O)C1Nc2c(O)cccc2C2C=CCC12 (stereo unspecified)	20	6	2
COc1ccc(CCN2C(=O)CC(N3CCN(c4ncccn4)CC3)C2=O)cc1OC (stereo unspecified)	4	.	2
CNc1ncc(C(=O)N2CCC3(CCOCC3)CC2)cn1	-6	.	4
N#CC1C(=N)SC(=N)C(C#N)C1c1cccs1 (stereo unspecified)	74*	70*	27
CCOc1cc(/C=N\n2cnnc2)ccc1OCCOc1cc(C)ccc1C(C)C	-6	-5	0
Cc1ccc(Cl)cc1NC(=O)c1ccc(CSc2nncn2C)o1	-4	.	5
